Source: PubChem BioAssay (NCI)
The panel holds about 79,000 compounds, 15% with a hit somewhere; the sample as a whole holds those more often. Activity calls are given as the source filed them. Cut-off read from the data, not from the text of the source: active = growth inhibition above about 70%; inactive = the rest.

Key:
[1] = NCI Yeast Anticancer Drug Screen. Data for the rad50 strain (AID 155);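 note: 0% = growth of vehicle-only cultures of the same strain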; conditions: S. cerevisiae rad50 strain growth inhibition, stronger effect = higher value
Summary of the method: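 Genetically altered yeast (DNA repair pathway); compound treatment; growth inhibition vs vehicle ctrl.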

[2] = NCI Yeast Anticancer Drug Screen. Data for the mec2-1 strain (AID 157); conditions: S. cerevisiae mec2-1 strain, stronger effect = higher value
Summary of the method: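 Readout is yeast growth inhibition, normalised to vehicle-treated controls, in the mec2-1 strain exposed to compound.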

[3] = NCI Yeast Anticancer Drug Screen. Data for the sgs1 mgt1 strain (AID 161);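 note: 0% = growth of cultures given vehicle only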; conditions: S. cerevisiae sgs1 mgt1 strain, stronger effect = higher value
Summary of the method: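 This yeast growth screen uses a strain with defined DNA-repair lesions; compound-treated growth is compared with vehicle-treated growth.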

[4] = NCI Yeast Anticancer Drug Screen. Data for the cln2 rad14 strain (AID 165);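 note: 0% = growth equal to vehicle treated cultures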; conditions: S. cerevisiae cln2 rad14 strain, stronger effect = higher value
Summary of the method: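 Relative to vehicle controls, growth inhibition of compound-treated cln2 rad14 yeast was recorded.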

[5] = NCI Yeast Anticancer Drug Screen. Data for the bub3 strain (AID 167); conditions: S. cerevisiae bub3 mutant strain, stronger effect = higher value
Summary of the method: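 Yeast carrying a defined mutation is treated with each compound, and growth is compared with that of vehicle-exposed cells to give inhibition.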

[6] = NCI Yeast Anticancer Drug Screen. Data for the mlh1 rad18 strain (AID 175); conditions: S. cerevisiae mlh1 rad18 strain growth inhibition, stronger effect = higher value
Summary of the method: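 Test agents were incubated with a yeast strain of defined genotype (DNA damage repair defect). Inhibition of growth was derived by comparison with vehicle-exposed cultures.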

[7] = at 5.0 µM (retest, dose inferred, filed as 0.5)
[8] = at 50.0 µM (retest, dose inferred, filed as 5.0)

Measured: growth inhibition

COC1=CC(=O)[C@H]2CC(C)=CC[C@]2(C)C1=O
inactive: [1]; [7] -3% | [1]; [8] 2% | [1]; at 50.0 µM 9.35% | [2]; [7] 1% | [2]; [8] 0% | [2]; at 50.0 µM 6.55% | [3]; [7] 2% | [3]; [8] 0% | [3]; at 50.0 µM -4.75% | [4]; [7] 1% | [4]; [8] -2% | [5]; [7] -1% | [5]; [8] 0% | [5]; at 50.0 µM 3.35% | [6]; [7] -1% | [6]; [8] 1% | [6]; at 50.0 µM 15.1%
active: [4]; at 50.0 µM 84%

CCN(CC)CCCCSc1ccc([N+](=O)[O-])cc1[N+](=O)[O-]
active: [1]; at 50.0 µM 77.6% | [3]; at 50.0 µM 72.8% | [6]; at 50.0 µM 71.9%
inactive: [1]; [7] 27% | [1]; [8] 45% | [2]; [7] 32% | [2]; [8] 36% | [2]; at 50.0 µM 45.4% | [3]; [7] 32% | [3]; [8] 68% | [4]; [7] 43% | [4]; [8] 43% | [4]; at 50.0 µM 59.3% | [5]; [7] 30% | [5]; [8] 47% | [5]; at 50.0 µM 65.8% | [6]; [7] 23% | [6]; [8] 44%

O=C1c2ccccc2C(=O)c2ncccc21
inactive: [1]; [7] 14% | [2]; [7] 8% | [3]; [7] 8% | [4]; [7] -2% | [5]; [7] 11% | [6]; [7] 37%
active: [1]; [8] 91% | [1]; at 50.0 µM 96.3% | [2]; [8] 86% | [2]; at 50.0 µM 94.4% | [3]; [8] 89% | [3]; at 50.0 µM 93.3% | [4]; [8] 85% | [4]; at 50.0 µM 86.5% | [5]; [8] 87% | [5]; at 50.0 µM 91% | [6]; [8] 95% | [6]; at 50.0 µM 97.8%

CN=C(N)N/N=C(\C)c1ccc2c(ccc3ccccc32)c1
inactive: [1]; [7] 11% | [2]; [7] 14% | [3]; [7] 13% | [4]; [7] -3% | [5]; [7] 33% | [6]; [7] 35%
active: [1]; [8] 98% | [1]; at 50.0 µM 89.2% | [2]; [8] 99% | [2]; at 50.0 µM 91.2% | [3]; [8] 99% | [3]; at 50.0 µM 90.8% | [4]; [8] 98% | [4]; at 50.0 µM 91.3% | [5]; [8] 99% | [5]; at 50.0 µM 88.3% | [6]; [8] 97% | [6]; at 50.0 µM 91.7%

CCC(C)(O)Cc1cnccn1 (configuration not stated)
inactive: [1]; [7] 3% | [1]; [8] 1% | [1]; at 50.0 µM 1.75% | [2]; [7] 0% | [2]; [8] 1% | [2]; at 50.0 µM -2.7% | [3]; [7] 2% | [3]; [8] -3% | [3]; at 50.0 µM 7.25% | [4]; [7] -1% | [4]; [8] -2% | [4]; at 50.0 µM 14.8% | [5]; [7] 0% | [5]; [8] 1% | [5]; at 50.0 µM 12.1% | [6]; [7] -10% | [6]; [8] 2% | [6]; at 50.0 µM 9.25%

OC(CBr)c1cc(-c2ccccc2)nc2ccccc12 (configuration not stated)
inactive: [1]; [7] -3% | [1]; at 50.0 µM -5.25% | [2]; [7] -2% | [2]; at 50.0 µM 18.1% | [3]; [7] -3% | [3]; at 50.0 µM 41.8% | [4]; [7] -17% | [4]; at 50.0 µM -24.7% | [5]; [7] 1% | [5]; at 50.0 µM 69.3% | [6]; [7] -3% | [6]; at 50.0 µM 28.2%
active: [1]; [8] 98% | [2]; [8] 96% | [3]; [8] 97% | [4]; [8] 93% | [5]; [8] 99% | [6]; [8] 97%

Cc1cc(N(CCOS(C)(=O)=O)CCOS(C)(=O)=O)ccc1C=Nc1cc(Br)c(O)c(Br)c1
active: [1]; [8] 71% | [1]; at 50.0 µM 82.5% | [2]; at 50.0 µM 72.6% | [3]; at 50.0 µM 84.2% | [6]; [8] 91% | [6]; at 50.0 µM 95.8%
inactive: [1]; [7] 4% | [2]; [7] -93% | [2]; [8] 63% | [3]; [7] 2% | [3]; [8] 53% | [4]; [7] 4% | [4]; [8] 43% | [4]; at 50.0 µM 50.4% | [5]; [7] 2% | [5]; [8] 24% | [5]; at 50.0 µM 21.1% | [6]; [7] 22%

COc1cc(/C=C/C(=O)Sc2ccccc2)cc(OC)c1O
active: [1]; at 50.0 µM 74.7% | [4]; at 50.0 µM 75.7% | [5]; [8] 70%
inactive: [1]; [7] 1% | [1]; [8] 47% | [2]; [7] 0% | [2]; [8] 58% | [2]; at 50.0 µM 58.6% | [3]; [7] -3% | [3]; [8] 60% | [3]; at 50.0 µM 59.2% | [4]; [7] 2% | [4]; [8] 38% | [5]; [7] 2% | [5]; at 50.0 µM 51% | [6]; [7] -2% | [6]; [8] 58% | [6]; at 50.0 µM 50.6%

Cc1ccccc1N1C(=O)C(=O)c2cccc(C)c21
inactive: [1]; [7] 2% | [2]; [7] 0% | [3]; [7] 1% | [4]; [7] 1% | [5]; [7] 2% | [6]; [7] 0%
active: [1]; [8] 98% | [1]; at 50.0 µM 99.2% | [2]; [8] 99% | [2]; at 50.0 µM 99.5% | [3]; [8] 99% | [3]; at 50.0 µM 99.7% | [4]; [8] 98% | [4]; at 50.0 µM 97% | [5]; [8] 99% | [5]; at 50.0 µM 99.8% | [6]; [8] 99% | [6]; at 50.0 µM 83.1%
